This is a sample that favours compounds with a hit; in the whole collection about 10% have one here.
NIH3T3 tox: cytotoxic compounds in NIH 3T3 cells. NIH 3T3 viability, CellTiter-Glo ATP luminescence, 48-72 h. Potency, µM (top dose mostly 96.7 µM), inactives show at the highest dose activity change, negative = cytotoxicity, most hits filed as inhibitors. 4.3% of 94,000 active; note: nearly all actives have a fitted effect of over 55% in size
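ATP-dependent luminescence (CellTiter-Glo) served as the viability signal for NIH 3T3 cells treated with compound for 48 or 72 hr at 37 °C.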
HEK293 tox: cytotoxic compounds in HEK 293 cells; Potency, µM (highest dose often 115 µM), for inactives: at the highest dose activity change, negative = cytotoxicity, actives largely listed as inhibitors; 6.6% of 94,000 active; HEK 293 viability, ATP luminescence (CellTiter-Glo), 48-72 h; note: nearly all actives have a fitted effect of over 60% in size
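HEK 293 cells at 250 cells/well were exposed to compounds by pintool transfer for 48 or 72 hr at 37 degree Celsius, 5% CO2. Viability was read as ATP-coupled luminescence with CellTiter-Glo after 10 min at room temperature.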
hNpr1 antagonist: blocks ANP-stimulated signaling of human Npr1 receptor. Potency, µM (highest dose often 46.3 µM), without a hit: at the top dose activity change, negative = inhibition, usual class: inhibitors. AID 1347048. HEK293 hNpr1 GloSensor cGMP, ANP-stimulated luminescence. 1.6% of 76,000 active; calls by dose curve; note: nearly all actives have a fitted effect of over 60% in size
Target sequence (P16066 whole entry, looked up): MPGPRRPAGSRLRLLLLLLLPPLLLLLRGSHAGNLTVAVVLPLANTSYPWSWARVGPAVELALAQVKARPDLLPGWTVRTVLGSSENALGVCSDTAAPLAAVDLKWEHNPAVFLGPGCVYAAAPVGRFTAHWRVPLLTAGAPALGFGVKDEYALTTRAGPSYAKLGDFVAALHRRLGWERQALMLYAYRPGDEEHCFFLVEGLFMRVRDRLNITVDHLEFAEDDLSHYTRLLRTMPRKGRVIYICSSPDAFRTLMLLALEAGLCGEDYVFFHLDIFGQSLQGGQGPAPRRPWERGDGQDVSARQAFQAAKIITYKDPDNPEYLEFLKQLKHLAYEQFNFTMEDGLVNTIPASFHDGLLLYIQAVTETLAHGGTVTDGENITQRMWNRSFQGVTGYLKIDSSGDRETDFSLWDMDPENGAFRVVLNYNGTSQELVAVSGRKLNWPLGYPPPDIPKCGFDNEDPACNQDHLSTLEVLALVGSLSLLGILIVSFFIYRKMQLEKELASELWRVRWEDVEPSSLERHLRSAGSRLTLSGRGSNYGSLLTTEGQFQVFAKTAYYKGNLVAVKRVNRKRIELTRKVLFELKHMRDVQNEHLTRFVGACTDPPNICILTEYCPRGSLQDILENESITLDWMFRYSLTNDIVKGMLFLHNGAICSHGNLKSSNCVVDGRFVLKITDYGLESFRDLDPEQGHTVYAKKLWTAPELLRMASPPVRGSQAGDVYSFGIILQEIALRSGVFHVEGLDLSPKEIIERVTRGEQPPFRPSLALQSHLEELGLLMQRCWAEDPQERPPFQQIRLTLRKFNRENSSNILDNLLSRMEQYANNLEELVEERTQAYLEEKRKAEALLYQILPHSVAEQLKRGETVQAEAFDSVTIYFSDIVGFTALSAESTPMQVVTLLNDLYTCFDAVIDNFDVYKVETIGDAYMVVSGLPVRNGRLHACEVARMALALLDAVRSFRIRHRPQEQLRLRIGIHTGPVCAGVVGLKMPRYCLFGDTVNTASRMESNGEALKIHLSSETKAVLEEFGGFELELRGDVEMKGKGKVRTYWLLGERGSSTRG
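HEK293 cells stably expressing human Npr1 and cGMP GloSensor pGS-40F, loaded 2 h with 2% GloSensor reagent, given compound 30 min at room temperature. Luminescence read before and 20 min after 0.1 nM hNppA.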
Luciferase inh: Photinus pyralis luciferase inhibition | purified P. pyralis luciferase, luminescence, biochemical | 2.5% of 76,000 active | P08659 | Potency, µM (series often up to 115 µM), hits mostly inhibitors; note: nearly all actives have a fitted effect of over 65% in size
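Luminescence read by CCD imaging after purified firefly luciferase (10nM final) was added to substrate buffer holding 10uM D-luciferin and 10uM ATP, pH 7.5, pre-dosed with compound.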
GPT2 inhibitor: blocks human glutamate pyruvate transaminase 2; Potency, µM (highest dose often 57.7 µM), for the others: at the highest dose activity change, negative = inhibition, usual class: inhibitors; Q8TD30; 0.25% of 100,000 active; Recombinant GPT2, coupled pyruvate oxidase/HRP Amplex Red fluorescence; note: nearly all actives have a fitted effect of over 60% in size
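Fluorescence read-out: pyruvate from GPT2 turnover coupled to pyruvate oxidase, HRP and Amplex Red (0.2mM ThPP, 0.2U/mL PO and HRP, 50uM Amplex final). Substrates 250uM a-KG, 2mM L-alanine; enzyme 10ng/uL; 30 min RT.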
An asterisk follows results filed as active; i = inactive; ? = inconclusive; . = not tested or not shown; [ ] = remark or other dose. Unless noted, calls come from the whole dose curve; as a rule, active = well fitted curve in the direction sought with a large enough effect; inconclusive = small, poorly fitted or top-dose-only effect, or another doubt; inactive = no such curve, though single readings can be large; an effect the other way counts as inactive or inconclusive. % is set by controls: 0 for no effect and ±100 for the full control effect; potency is the fitted concentration of half-maximal effect.

SMILES	NIH3T3 tox	HEK293 tox	hNpr1 antagonist	Luciferase inh	GPT2 inhibitor
Cn1nc(C2CCCN2)c2c(C(=O)NC3CC3)cc(C3CC3)nc21 (centres undefined)	i	i	.	.	2%
O=C(c1ccccc1F)N1CCC2(CC1)CN(Cc1ccccc1)CC2CO (centres undefined)	?	79µM*	-15%	i	-3%
CN(Cc1ccc(F)cc1)C(=O)Nc1ccc(Cl)cc1	?	89µM*	-28%[70.6 µM]	?	-3%[88.5 µM]
CNC(=O)c1cc(C2CC2)nc2onc(C3CCN(C(=O)Cc4cccc(Cl)c4)C3)c12 (centres undefined)	-17%	?	.	.	.
O=C(CC1CCCCN(Cc2ccccc2)C1=O)NC1CCCCC1 (centres undefined)	?	?	.	.	i
O=C1Nc2ccc(-c3cccc(C(F)(F)F)c3)cc2C(=O)N2CCN(C(=O)c3cccs3)C[C@H]12	45µM*	22µM*	-22%	i	2%
Cc1ccc(-c2ccccc2CN2CCN(C(=O)c3ccccc3C)CC2)cc1Cl	?	?	.	.	-6%
CC(C)Cc1ccc(CN2CCC3(Cc4ccccc4CNC3=O)C2)cc1 (centres undefined)	?	-38%	.	.	i
Cc1ccc2nc(NC(=O)C3CC(=O)N(c4n[nH]c5cccc(F)c45)C3)sc2c1 (centres undefined)	32µM*	25µM*	-11%	i	4%
CC#CCn1cc2c3c(cccc31)[C@H](CC(C)C)N[C@H](C(=O)NC1CC1)C2	?	89µM*	-11%[70.6 µM]	i	?
COc1ccc(-c2ccnc(N[C@H]3CO[C@H]4[C@@H]3OC[C@@H]4NC(=O)c3ccc(C)cc3)n2)cc1	?	?	-2%	i	2%
COCCNC(=O)c1cc(-c2cccc(C(F)(F)F)c2)nc2c1cnn2C	-36%	-3%	.	.	-2%
Cc1cc(C)cc(NC(=O)c2ccc3c(c2)N(C)C2CCCN2C3=O)c1 (centres undefined)	-26%	71µM*	9%	i	-3%
CC(C)(C)C1CCN(C(=O)n2ncc(C(O)(c3ccccc3)c3ccccc3)n2)CC1	.	.	.	.	i
O=C(NCCCc1ccccc1)c1n[nH]c2c1CN(C(=O)c1ccc(F)c(F)c1)CC2	35µM*	?	.	.	5%
Cc1nc(CN2C[C@H](C(=O)NCCOc3ccccc3)C[C@@H]2c2ccc(F)cc2)cs1	56µM*	89µM*	-18%[70.6 µM]	i	4%[88.5 µM]
COc1ccc(-c2cc(-c3cn[nH]c3)c3cncn3c2)cn1	?	?	-3%[70.6 µM]	i	-27%[88.5 µM]
Cc1ccc2oc(C(=O)NC3CC(=O)N(C(C)C)C3)c(C)c2c1 (centres undefined)	-20%	-20%	-2%	i	-27%
COCc1ccc2c(c1)c(OC(C)(C)C(=O)Nc1ccccn1)nn2CCC(C)C	45µM*	89µM*	-21%[70.6 µM]	i	1%[88.5 µM]
CSc1ccc(C(=O)N2CC(=O)N(CC3CC3)CC(C)(C)C2)cc1	?	-7%	.	.	.
Cc1nnc2n1CCC(NC(=O)CCCc1nc3ccccc3s1)CC2 (centres undefined)	-11%	-9%	-2%	i	i
COc1ccc(-c2ccccc2C(=O)N2CCC(NC(=O)c3ccc(Cl)cc3)CC2)nn1	-27%	?	.	.	.
CC(C)(Oc1nn(Cc2cccc(Cl)c2)c2ccccc12)C(=O)NCc1ccncc1	32µM*	?	?	i	-16%[88.5 µM]
O=C(Nc1ccccc1)N[C@H]1CO[C@H]2[C@@H]1OC[C@H]2OC(=O)Nc1ccc(Oc2ccccc2)cc1	?	?	7.9µM*	?	0%
c1coc(-c2ccnc3nc(-c4cccs4)nn23)c1	35µM*	-14%	6%	i	i
SMILES	NIH3T3 tox	HEK293 tox	hNpr1 antagonist	Luciferase inh	GPT2 inhibitor
CN(Cc1ccccc1)C(=O)[C@@H]1C[C@@H](c2ccc(F)cc2)N([S+](=O)([O-])c2ccccc2)C1	?	?	3%	i	1%
Cc1cc(C)cc(C(=O)N2CCCN(C)c3ccccc32)c1	?	40µM*	-1%	i	i
C[C@H]1COC2=C1C(=O)C(=O)c1c2ccc2c1CCCC2(C)C	.	.	.	.	17µM*
Cc1nn(-c2ccccc2)c2c1C(C)N(C1CCN(C(=O)c3ccccc3)C1)C2=O (centres undefined)	?	45µM*	.	.	.
O=C(NCCc1ccc(Cl)cc1)c1nc2sccn2c1-c1ccc(C(F)(F)F)cc1	20µM*	40µM*	.	.	-15%
O=C(NCC(F)F)C1CCCN1c1nccc(Nc2ccccc2F)n1 (centres undefined)	-28%	-12%	.	.	i
Cc1nn(Cc2ccccc2)c(C)c1[C@@H]1C=C[C@@H](NC(=O)Nc2cccc(C#N)c2)C1	?	71µM*	-2%[70.6 µM]	i	-40%[88.5 µM]
COCCN1C(=O)CCc2cc(NC(=O)c3ccccc3C)ccc21	-13%	-9%	0%	i	-8%
OCC1CN(Cc2ccc(Br)cc2)CC12CCNCC2 (centres undefined)	40µM*	40µM*	-5%	i	-10%
c1cc(-c2cc(-c3ccncc3)c3cncn3c2)c2cc[nH]c2c1	?	89µM*	-28%[70.6 µM]	i	?
COc1ccc(-c2cc(N3CCCC(NC(=O)c4ccc(F)c(F)c4)C3)n[nH]2)cc1 (centres undefined)	?	?	-21%	?	-30%
COc1ccc(C(=O)N[C@@H]2C=C[C@@H](c3c(C)nn(Cc4ccccc4)c3C)C2)cc1	?	?	-3%[70.6 µM]	?	-6%[88.5 µM]
C[C@H](O)c1c(-c2ccc(Cl)cc2)noc1C(=O)NC1CC1	?	112µM*	-8%[70.6 µM]	i	?
O=C(Nc1ccccc1F)N1CC2CCC(C1)N2Cc1ccc(-c2cc(F)cc(F)c2)cc1	?	?	.	.	i
CC(=O)NC(CO)C(=O)N1CCc2onc(-c3cccc4ccccc34)c2C1 (centres undefined)	-16%	-6%	1%	i	i
Cc1ccc(-n2c(C3CCN(C(=O)c4ccc(C)nc4)CC3)n[nH]c2=O)cc1	25µM*	2%	3%	i	i
COc1ccc(C(=O)Nc2ccc([C@H]3OCC(=O)N(C(C)C)[C@@H]3CO)cc2)cc1	?	?	-8%[70.6 µM]	25µM*	1%[88.5 µM]
COc1cccc(CN2CCc3c(cc(C(=O)Nc4ccc(F)cc4C)n3C)C2)c1	?	?	-4%	25µM*	i
